Values joined by “and” are separate entries in the source; they are usually repeats but may differ in a detail not shown here. Equal values may be shown once. The campaign covered roughly 5,500 compounds. About 2,000 (36%) were called active. About 18% were inconclusive and are not listed. Cut-off read from the data, not from the text of the source: active = normalized growth mostly below about 0.91 (no sharp cut-off); inconclusive = no clear call, values can overlap the other calls; inactive = mostly above about 0.92. The list shows a part of the results.
Test: chemical genetic growth profiling, strain panel (AID 1159580);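 note: tested at 20 µM; growth read once vehicle control cultures reached saturation at 30 °C; 1 = growth at the plate median or of vehicle wells; lower values mean less growth of the strain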
Conditions: S. cerevisiae deletion strains, growth OD

Measured: normalized growth

C[n+]1cccc(C(=O)[O-])c1
inactive: locus YAL013W, strain DEP1, active compounds read low 1.01 | locus YAL021C, strain ccr4, active compounds read low 1.02 | locus YAL026C, strain drs2, active compounds read low 0.972 | locus YAL030W, strain snc1, active compounds read low 0.982 | locus YBL061C, strain skt5, active compounds read low 0.975 | locus YBR009C, strain hhf1, active compounds read low 0.99 | locus YBR021W, strain FUR4, active compounds read low 1 | locus YBR023C, strain chs3, active compounds read low 0.963 | locus YBR171W, strain sec66, active compounds read low 0.958 | locus YBR229C, strain ROT2, active compounds read low 1.01 | locus YBR231C, strain swc5, active compounds read low 0.97 | locus YBR279W, strain paf1, active compounds read low 0.972 | locus YCL011C, strain gbp2, active compounds read low 0.97 | locus YCL016C, strain dcc1, active compounds read low 0.998 | locus YCL029C, strain bik1, active compounds read low 0.993 | locus YCL069W, strain vba3, active compounds read low 0.941 | locus YCR088W, strain abp1, active compounds read low 0.963 | locus YDL005C, strain med2, active compounds read low 0.952 | locus YDL035C, strain GPR1, active compounds read low 1.03 | locus YDL040C, strain nat1, active compounds read low 0.981 | locus YDL074C, strain BRE1, active compounds read low 1.03 | locus YDL101C, strain DUN1, active compounds read low 1.03 | locus YDL134C, strain PPH21, active compounds read low 1.07 | locus YDL185W, strain tfp1, active compounds read low 0.999 | locus YDL192W, strain arf1, active compounds read low 1.01 | locus YDR001C, strain nth1, active compounds read low 0.965 | locus YDR069C, strain doa4, active compounds read low 0.958 | locus YDR101C, strain arx1, active compounds read low 0.995 | locus YDR137W, strain rgp1, active compounds read low 0.974 | locus YDR150W, strain NUM1, active compounds read low 1.01 | locus YDR159W, strain sac3, active compounds read low 0.97 | locus YDR162C, strain NBP2, active compounds read low 1.07 | locus YDR195W, strain ref2 0.91 | locus YDR297W, strain sur2, active compounds read low 0.975 | locus YDR318W, strain mcm21, active compounds read low 0.994 | locus YDR334W, strain swr1, active compounds read low 0.965 | locus YDR335W, strain msn5, active compounds read low 0.952 | locus YDR388W, active compounds read low 0.996 | locus YDR392W, strain spt3, active compounds read low 0.987 | locus YDR502C, strain sam2, active compounds read low 1 | locus YEL003W, strain gim4, active compounds read low 0.964 | locus YEL037C, strain rad23, active compounds read low 0.964 | locus YEL061C, strain CIN8 (second series), active compounds read low 0.923 | locus YEL061C, strain CIN8, active compounds read low 1.01 | locus YER015W, strain faa2, active compounds read low 0.983 | locus YER016W, strain bim1, active compounds read low 0.967 | locus YER110C, active compounds read low 0.995 | locus YER111C, strain swi4, active compounds read low 0.942 | locus YER155C, strain BEM2 (second series), active compounds read low 0.992 | locus YER155C, strain BEM2, active compounds read low 0.999 | locus YER167W, strain BCK2, active compounds read low 1.02 | locus YFR010W, strain ubp6, active compounds read low 0.943 | locus YGL078C, strain dbp3, active compounds read low 0.997 | locus YGL086W, strain mad1, active compounds read low 1 | locus YGL167C, strain pmr1, active compounds read low 0.984 | locus YGL173C, strain kem1, active compounds read low 0.986 | locus YGL227W, strain vid30, active compounds read low 0.957 | locus YGL240W, strain doc1, active compounds read low 0.972 | locus YGL248W, strain PDE1, active compounds read low 1.02 | locus YGL253W, strain hxk2, active compounds read low 0.955 | locus YGR078C, strain PAC10, active compounds read low 1.04 | locus YGR135W, strain pre9, active compounds read low 1 | locus YGR229C, strain SMI1, active compounds read low 1.04 | locus YGR252W, strain gcn5, active compounds read low 0.966 | locus YHR013C, strain ard1, active compounds read low 0.981 | locus YHR027C, strain rpn1, active compounds read low 0.992 | locus YHR030C, strain SLT2, active compounds read low 1.01 and 1.03 | locus YHR079C, strain IRE1 (second series), active compounds read low 1.01 | locus YHR079C, strain IRE1, active compounds read low 1.02 | locus YHR094C, strain hxt1, active compounds read low 0.983 | locus YHR129C, strain ARP1, active compounds read low 1.02 | locus YHR142W, strain chs7, active compounds read low 0.955 | locus YHR200W, strain rpn10, active compounds read low 1.01 | locus YIL066C, strain RNR3, active compounds read low 1.05 | locus YIL073C, strain SPO22, active compounds read low 1.02 | locus YIL125W, strain kgd1, active compounds read low 0.984 | locus YIR030C, strain dcg1, active compounds read low 1.01 | locus YJL092W, strain hpr5, active compounds read low 0.937 | locus YJL095W, strain BCK1 (second series), active compounds read low 0.971 | locus YJL095W, strain BCK1, active compounds read low 1.07 and 1.01 | locus YJL115W, strain asf1, active compounds read low 0.956 | locus YJL129C, strain trk1, active compounds read low 0.936 | locus YJL134W, strain LCB3, active compounds read low 1.01 | locus YJL154C, strain vps35, active compounds read low 0.948 | locus YJL164C, strain tpk1, active compounds read low 0.985 | locus YJL166W, strain qcr8, active compounds read low 0.961 | locus YJL168C, strain set2, active compounds read low 0.999 | locus YJL187C, strain SWE1 (second series), active compounds read low 1.03 | locus YJL187C, strain SWE1, active compounds read low 0.97 | locus YJR043C, strain POL32, active compounds read low 1.04 | locus YJR066W, strain TOR1, active compounds read low 0.975 | locus YJR075W, strain HOC1, active compounds read low 1.03 | locus YKL009W, strain mrt4, active compounds read low 1 | locus YKL068W, active compounds read low 1.01 | locus YKL085W, strain MDH1 (second series), active compounds read low 1.01 | locus YKL085W, strain MDH1, active compounds read low 1.01 | locus YKL160W, strain elf1, active compounds read low 0.996 | locus YKR001C, strain vps1, active compounds read low 0.987 | locus YKR026C, strain gcn3, active compounds read low 0.952 | locus YKR091W, strain srl3, active compounds read low 0.966 | locus YLL001W, strain dnm1, active compounds read low 0.97 | locus YLL026W, active compounds read low 0.989 | locus YLL041C, strain sdh2, active compounds read low 0.963 | locus YLR027C, strain aat2, active compounds read low 0.983 | locus YLR039C, strain RIC1, active compounds read low 1.12 | locus YLR058C, strain SHM2, active compounds read low 1.02 | locus YLR102C, strain apc9, active compounds read low 0.997 | locus YLR113W, strain HOG1, active compounds read low 1.04 | locus YLR221C, strain rsa3, active compounds read low 0.972 | locus YLR258W, strain gsy2, active compounds read low 0.971 | locus YLR262C, strain YPT6 (second series), active compounds read low 0.947 | locus YLR262C, strain YPT6, active compounds read low 1.12 | locus YLR268W, strain sec22, active compounds read low 1.02 | locus YLR320W, strain mms22, active compounds read low 0.975 | locus YLR330W, strain CHS5, active compounds read low 1.02 | locus YLR342W, strain FKS1 (second series), active compounds read low 1.04 | locus YLR342W, strain FKS1, active compounds read low 0.948 | locus YLR357W, strain rsc2, active compounds read low 0.917 | locus YLR370C, strain arc18, active compounds read low 0.972 | locus YLR371W, strain rom2, active compounds read low 0.994 | locus YLR384C, strain iki3, active compounds read low 0.961 | locus YLR418C, strain cdc73, active compounds read low 1.02 | locus YML016C, strain PPZ1, active compounds read low 1.02 | locus YML032C, strain rad52, active compounds read low 1.01 | locus YML120C, strain ndi1, active compounds read low 0.968 | locus YML124C, strain tub3, active compounds read low 0.994 | locus YMR058W, strain fet3, active compounds read low 0.986 | locus YMR078C, strain ctf18, active compounds read low 0.998 | locus YMR125W, strain sto1, active compounds read low 0.939 | locus YMR129W, active compounds read low 0.975 | locus YMR205C, strain PFK2, active compounds read low 0.974 | locus YMR223W, strain ubp8, active compounds read low 1 | locus YMR231W, strain pep5, active compounds read low 0.975 | locus YMR263W, strain SAP30, active compounds read low 1.03 | locus YMR307W, strain GAS1, active compounds read low 1.02 | locus YNL067W, strain RPL9B, active compounds read low 1.03 | locus YNL071W, strain lat1, active compounds read low 0.961 | locus YNL153C, strain GIM3, active compounds read low 1.04 | locus YNL183C, strain NPR1, active compounds read low 0.981 | locus YNL209W, strain ssb2, active compounds read low 0.975 | locus YNL233W, strain BNI4, active compounds read low 1.03 | locus YNL248C, strain rpa49, active compounds read low 0.937 | locus YNL250W, strain rad50, active compounds read low 0.999 | locus YNL271C, strain bni1, active compounds read low 1 | locus YNL298W, strain CLA4, active compounds read low 1.02 | locus YNL307C, strain MCK1, active compounds read low 1 | locus YNL322C, strain KRE1 (second series), active compounds read low 0.948 | locus YNL322C, strain KRE1, active compounds read low 1 | locus YNR049C, strain mso1, active compounds read low 0.962 | locus YNR052C, strain pop2, active compounds read low 1 | locus YOL012C, strain htz1 1.15 | locus YOL147C, strain pex11, active compounds read low 0.996 | locus YOR001W, strain rrp6, active compounds read low 0.933 | locus YOR061W, strain CKA2, active compounds read low 1.02 | locus YOR069W, strain VPS5, active compounds read low 1.01 | locus YOR070C, strain gyp1, active compounds read low 0.987 | locus YOR080W, strain dia2, active compounds read low 0.978 | locus YOR083W, strain WHI5, active compounds read low 0.992 | locus YOR106W, strain vam3, active compounds read low 0.977 | locus YOR136W, strain idh2, active compounds read low 1 | locus YOR144C, strain elg1, active compounds read low 0.989 | locus YOR184W, strain ser1, active compounds read low 1.02 | locus YOR231W, strain MKK1, active compounds read low 1.04 | locus YOR265W, strain rbl2, active compounds read low 0.98 | locus YOR270C, strain vph1, active compounds read low 0.931 | locus YOR290C, strain snf2, active compounds read low 1.01 | locus YOR316C, strain cot1, active compounds read low 1.01 | locus YPL051W, strain arl3, active compounds read low 0.999 | locus YPL055C, strain LGE1, active compounds read low 1.02 | locus YPL078C, strain atp4, active compounds read low 0.963 | locus YPL106C, strain sse1, active compounds read low 0.932 | locus YPL240C, strain hsp82, active compounds read low 0.963 | locus YPL241C, strain CIN2, active compounds read low 1 | locus YPL256C, strain CLN2, active compounds read low 1.02 | locus YPR119W, strain clb2, active compounds read low 1.02 | locus YPR141C, strain kar3, active compounds read low 1.01 | locus YPR163C, strain tif3, active compounds read low 0.997 | locus YPR167C, strain met16, active compounds read low 1.01 | strain wtn01, active compounds read low 1.01
